Compound activity: PubChem BioAssay, National Center for Advancing Translational Sciences (NCATS)
Rows were chosen to be rich in hits. Some 3.6% of all compounds tested hit in one or more screens of this group.
NPSR antagonist = antagonists of human neuropeptide S receptor cAMP signaling; AID 1461; Q6W5P4; CHO-NPSR cells, cAMP TR-FRET, antagonist mode; 220,000 tested, 1% active; Potency, µM (series often up to 38.3 µM), hits mostly inhibitors; note: nearly all actives have a fitted effect of over 50% in size
Sfp inh = Sfp phosphopantetheinyl transferase inhibition. Q9F4F7. Biochemical Sfp PPTase activity, qHTS. Potency, µM, actives largely listed as inhibitors. 310,000 tested, 3.5% active. AID 1490;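 note: the enzyme is Sfp with the accession as filed and its product quenches rhodamine fluorescence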
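Step 1, compound plus 15 nM Sfp-PPTase, 15 min, room temperature. Step 2, add rhodamine-CoA (5 uM) and BHQ-2-YbbR (12.5 uM). Step 3, read 525/598 nm fluorescence at 0 and 30 min.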
Epigenetic reg = derepresses silenced GFP reporter in murine cells. murine LDR cells, GFP reporter derepression, 30 h. Potency, µM (highest dose often 53.9 µM), most hits filed as activators. 280,000 tested, 0.2% active. AID 1865; note: nearly all actives have a fitted effect of over 60% in size
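Readout is the number of GFP-expressing murine LDR cells, counted by cytometry following washing. Cells were treated with compound for 30 h at 37 C; the stably integrated CMV-GFP locus is normally silent.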
IMPase Li cell = membrane-permeable IMPase blocker, potentiated with lithium | CHO-M1 cells, IP1 TR-FRET (IP-One), carbachol + lithium | Potency, µM (highest dose often 59.4 µM), usual class: inhibitors | 210,000 tested, 0.35% active;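 note: IP1 builds up when IMPase is blocked and the TR-FRET signal falls; nearly all actives have a fitted effect of over 50% in size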
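CHO-M1, 2000 cells/well, 16–30 h culture; cpd + low Li+, 30 min 37C; lysis with d2-IP1/Eu-anti-IP1 Ab, 10 min RT; TR-FRET 665/620 ratio and 620 channel; AC50 via Hill.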
JMJD2E inh = JMJD2E (human) inhibition. 230,000 tested, 1.6% active. AID 2147. B2RXH2. JMJD2E catalytic domain, FDH-coupled NADH fluorescence (FDH is formaldehyde dehydrogenase). Potency, µM (series often up to 57.1 µM), hits mostly inhibitors; active = well fitted inhibition curve with a large enough effect, not every such curve was filed as active; inconclusive = small, poorly fitted or top-dose-only effect, or another doubt; inactive = no such curve, though single readings can be large or run the other way; note: nearly all actives have a fitted effect of over 50% in size
Target sequence (B2RXH2 1-337 limits assumed): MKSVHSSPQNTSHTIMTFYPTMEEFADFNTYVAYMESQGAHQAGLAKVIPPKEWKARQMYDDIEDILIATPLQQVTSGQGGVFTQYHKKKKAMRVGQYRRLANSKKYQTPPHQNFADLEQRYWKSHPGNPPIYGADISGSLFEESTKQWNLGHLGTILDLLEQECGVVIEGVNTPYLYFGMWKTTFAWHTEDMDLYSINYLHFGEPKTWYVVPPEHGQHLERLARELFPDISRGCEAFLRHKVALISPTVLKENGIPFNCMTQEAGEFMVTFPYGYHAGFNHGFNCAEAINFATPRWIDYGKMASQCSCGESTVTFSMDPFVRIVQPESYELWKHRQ
GCN5L2 inh = blocks human GCN5L2 histone acetyltransferase. AID 504327. Potency, µM (titrated, usually from 58.9 µM), usual class: inhibitors. GCN5L2 HAT assay, ThioGlo1 CoA-SH fluorescence. 390,000 tested, 0.21% active
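Titration-based screen in which CoA formation is detected via maleimide probe ThioGlo1 (50uM) turning fluorescent on thiol reaction; substrates H3(1-25) 75uM and acetyl-CoA 70uM, GCN5L2 20nM, 20 min incubation at room temperature.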
Numbers stand for hits; 0 = inactive; ? = inconclusive; - = not tested or not shown; [ ] = dose if it differs, or a comment. Unless noted, calls come from the whole dose curve; as a rule, active = well fitted curve in the direction sought with a large enough effect; inconclusive = small, poorly fitted or top-dose-only effect, or another doubt; inactive = no such curve, though single readings can be large; an effect the other way counts as inactive or inconclusive.

SMILES | NPSR antagonist | Sfp inh | Epigenetic reg | IMPase Li cell | JMJD2E inh | GCN5L2 inh
COc1ccc(-c2csc(N(CCCN(C)C)C(=O)c3ccc(Br)cc3)n2)cc1 | - | 35.5µM | - | - | - | ?
COC(=O)C1=C(C(=O)OC)C(c2cc(Br)ccc2O)c2sc(=O)[nH]c2S1 (stereo unspecified) | 0 | 20µM | 0 | 0 | 0 | 0
O=C(Oc1ccc(Cl)c2cccnc12)c1cccc([N+](=O)[O-])c1 | 0 | 0 | ? | 0 | ? | 0
CCCCC/C=C\C/C=C\C/C=C\C/C=C\CCCCCC(=O)NCCCC(=O)O | - | 0 | 0 | 0 | 0 | -
COC(=O)c1cc(O)cc(OC)c1Oc1cc(C)cc(O)c1C(=O)O | 0 | 56µM | 0 | - | ? | 0
Cc1ccc(-c2cc(-c3ccco3)c3c(N)c(C(=O)NN)oc3n2)cc1 | 0 | ? | 0 | - | 3.2µM | 0
Cc1ccc(/C(O)=C2\C(=O)C(=O)N(c3cc(C)on3)C2c2cccc(Br)c2)cc1 (stereo unspecified) | 0 | ? | 0 | ? | 0 | 0
O=C(Nc1ccccc1)Nc1ncc([N+](=O)[O-])s1 | 0 | 0 | 0 | 0 | 0 | 0
COc1cc(OC)cc(C(=O)Nc2ccc(-c3nc4ccccc4o3)cc2)c1 | 0 | 8.9µM | 0 | 0 | ? | 0
c1ccc(-c2nc(-c3cccc4ccccc34)c(Nc3ccc4ccccc4c3)o2)cc1 | - | 0 | 0 | 0 | 0 | -
Cc1ccc(-c2n[nH]c(=S)n2/N=C/c2sccc2C)cc1 | 0 | 0 | 0 | - | 0 | 0
CCOc1cc(/C=C2\SC(=Nc3ccc(F)cc3)N(c3ccc(F)cc3)C2=O)ccc1OCC(=O)O | ? | 39.8µM | 0 | 0 | 0 | 0
COc1cc2oc(=O)c3c(c2cc1OCC(=O)c1c(C)n(C)c2ccccc12)CCCC3 | 0 | 0 | 0 | 10µM | ? | 0
COc1ccc2cc3cc(C(=O)NCCc4ccccc4)sc3nc2c1Cl | - | - | ? | - | - | 0
COc1ccc(O)c(/C=N/NC(=S)Nc2cccc(S(=O)(=O)N(C)C)c2)c1 | ? | 0 | 0 | 0 | 0 | 0
Clc1ccc(-c2nnc3sc(-c4ccc(Br)o4)nn23)cc1 | 0 | 0 | 0 | 0 | ? | 0
Cc1cccc2cc3c(N)c(C(=O)Nc4ccc(N5CCOCC5)cc4)sc3nc12 | 0 | ? | ? | 0 | ? | 0
Cn1c(=O)[nH]c(=O)c2c1nc(Br)n2C/C=N/NC(=O)c1ccccc1 | 0 | 0 | 0 | - | 0 | 0
COc1ccc(-c2cc(=O)c3ccccc3o2)cc1OC | - | 35.5µM | 0 | 0 | ? | 35.5µM
COC(=O)NC(Nc1sc2c(c1C(N)=O)CCCC2)(C(=O)OC)C(F)(F)F (stereo unspecified) | 0 | 22µM | 0 | - | ? | 0
COCCCNC(=S)NNC(=S)Nc1ccc(F)cc1F | 0 | 79µM | 0 | 0 | 0 | 0
CCOc1ccc(C(=S)N2CCCC2)cc1OC | 0 | 0 | 0 | 0 | 0 | 0
OC[C@H]1NC[C@@H](O)[C@@H](O)[C@@H]1O | - | 0 | - | - | - | 0
CCOc1cc2[nH]c(=S)n(CCCC(=O)NCc3ccco3)c(=O)c2cc1OCC | 0 | 0 | 0 | 14µM | 0 | ?
COc1ccccc1NS(=O)(=O)c1cc(C(=O)O)ccc1F | - | - | 0 | - | - | -
CC1=CC(=O)[C@@H]2C[C@H]1C2(C)C | - | 0 | 0 | 0 | 0 | 0
CC(=O)c1sc(NC(=O)COc2ccc(Cl)cc2C)nc1C | 0[7.67 µM] | 0 | 0 | - | 0 | 0
